# The panel holds about 79,000 compounds, 15% with a hit somewhere; the sample as a whole holds those more often. Active and inactive are the calls of the source. Cut-off read from the data, not from the text of the source: active = growth inhibition above about 70%; inactive = the rest.
# Experiment: NCI Yeast Anticancer Drug Screen. Data for the rad50 strain (AID 155);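 note: 0% = growth of vehicle-only cultures of the same strain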
# Settings: S. cerevisiae rad50 strain growth inhibition; at 5.0 µM (retest, dose inferred, filed as 0.5); hits give high values
# Outline: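 Genetically altered yeast (DNA repair pathway); compound treatment; growth inhibition vs vehicle ctrl.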
row,SMILES,growth inhibition
1,Cc1nnc2nc3c(nn12)c1ccccc1n3C,-155% (inactive)
2,CS(=O)c1cc(=O)c2ccccc2s1 (configuration not stated),6% (inactive)
3,COC(=O)C1=C(C)NC(C)=C(C(=O)OC)C1c1ccc(NCc2ccccc2)c([N+](=O)[O-])c1,4% (inactive)
4,C/C(=N/NC(=S)Nc1ccccc1Cl)c1ccccn1,-1% (inactive)
5,Nc1ccccc1Sc1ccc(C(F)(F)F)cc1[N+](=O)[O-],-1% (inactive)
6,COc1ccc2nc(-c3ccc(Cl)cc3)[nH]c2c1,1% (inactive)
7,Cc1c(C)c(C)c(C(=O)c2ccccc2C(=O)NCCSC(C)(C)C)c(C)c1C,42% (inactive)
8,COC(=O)C(=O)C(C(=O)Nc1cccc(C)c1C)C1Sc2ccccc2NC1=O (configuration not stated),99% (active)
9,Cc1nc2c(O)c3c(c(O)c2nc1C)C1C=CC3CC1,30% (inactive)
10,C[C@]12CCC(=O)C=C1CC[C@@H]1[C@@H]2[C@@H](O)C[C@@]2(C)[C@H]1CC[C@]2(O)C(=O)COC(=O)CCC1CCCC1,83% (active)
11,CC(=O)OCCc1ccc(CCc2ccccc2)cc1,13% (inactive)
12,COc1cc2c(cc1OC)C(=O)C(C)(c1ccccc1)NC2 (configuration not stated),20% (inactive)
13,CCCCCCC(/C=C/c1c(Cl)cccc1Cl)=N\O,-4% (inactive)
14,O=C1OC(c2ccc(O)cc2)=C(c2ccccc2)C1c1ccccc1 (configuration not stated),9% (inactive)
15,c1cc[c]([Ge]([O]c2cccc3cccnc23)([c]2ccccc2)[c]2ccccc2)cc1,10% (inactive)
16,CCCCCCCCCCCCCCCCCCOP(=O)([O-])OCC[N+](C)(C)C,14% (inactive)
17,Cc1noc(NS(=O)(=O)c2ccc(NCc3c4ccccc4nc4cc(Cl)ccc34)cc2)c1C,4% (inactive)
18,CCC(=NCCCCCCN=C(CC)c1cc(C)cc([N+](=O)[O-])c1O)c1cc(C)cc([N+](=O)[O-])c1O.[Fe],10% (inactive)
19,O=C(O)c1ccc([N+](=O)[O-])cc1.[Ag],99% (active)
20,O=C1C(=O)c2ccccc2C(O)=C1C(c1ccccc1)c1ccccc1,42% (inactive)
21,CC(=O)SC1C(=O)N(C)C(SC(C)=O)C(=O)N1C (configuration not stated),-5% (inactive)
22,COc1ccc2c(c1)CN([C@@H](C)[C@H]1CC[C@H]3[C@@H]4CC[C@H]5C[C@@H](O)CC[C@]5(C)[C@H]4CC[C@]13C)CO2,90% (active)

# Source: PubChem BioAssay (NCI)
